SMILES strings stand for the structures. The panel holds about 83,000 compounds, 20% with a hit somewhere; the sample as a whole holds those more often.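 96-well plates, one dose, 48 hours. Percent growth reported; active if below 10.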 Values without a mark were called inactive. Calls of active or inactive are those of the source.

Some test systems named below: NCI-H23 lung; NCI-H226 lung; HOP-62 NSCLC; NCI-H460 lung; HOP-92 NSCLC; NCI-H522 lung; A549/ATCC NSCLC; 786-0 renal; COLO 205 colon; DU-145 prostate; K-562 leukemia; MDA-MB-231 breast; RXF 393 renal; SF-268 CNS; SF-295 CNS; SF-539 CNS; UACC-257 melanoma; M14 melanoma; MALME-3M melanoma.
Holding throughout (assay): NCI-60 one-dose screen, 48 h (100 = growth as untreated, 0 = no growth, -100 = all killed)
Conditions in all cases: 10 µM unless noted

With `O=C(N/N=C\c1ccccc1O)C1CC1`, the growth with NCI-H23 lung is 116%; in the assay on NCI-H226 lung it was 104%; in the assay on HOP-62 NSCLC it was 105%; in the assay with NCI-H460 lung, 115%; in the assay on HOP-92 NSCLC, 90.8%; with NCI-H522 lung it was 98.1%. In addition, the growth with A549/ATCC NSCLC is 102%; with 786-0 renal, 105%; in the assay on COLO 205 colon, 109%; with DU-145 prostate it was 108%; with K-562 leukemia it was 113%; in the assay with MDA-MB-231 breast, 103%. Also, the growth was 112% in the assay with RXF 393 renal; 98.7% in the assay with SF-268 CNS; 110% in the assay on SF-295 CNS; 110% in the assay with SF-539 CNS; 94.7% in the assay on UACC-257 melanoma; 109% in the assay on M14 melanoma.

Consider `Nc1c(C(=O)Nc2cccc(Cl)c2)sc2ncc(Cl)cc12`, for which the growth in the assay with NCI-H23 lung is 87%; in the assay with NCI-H226 lung it was 75.7%; with HOP-62 NSCLC, 73%; in the assay with NCI-H460 lung, 13.8%; in the assay with HOP-92 NSCLC, 91.9%; with NCI-H522 lung, 97.4%. Further, the growth in the assay with A549/ATCC NSCLC is 43.4%; in the assay with 786-0 renal, 85.4%; in the assay with COLO 205 colon, 79.6%; in the assay on DU-145 prostate, 56.7%; in the assay with K-562 leukemia it was 80.6%; in the assay with MALME-3M melanoma, 69.8%. Also, the growth in the assay on MDA-MB-231 breast was 83.7%; in the assay on RXF 393 renal, 83.5%; in the assay with SF-268 CNS it was 63.5%; in the assay on SF-539 CNS, 60.8%; in the assay with UACC-257 melanoma, 100%; with M14 melanoma, 88.2%.

`COc1ccc(-c2nc(SCC(=O)Nc3ccc(C(C)=O)cc3)[nH]c(=O)c2C#N)cc1`: the growth is 97.2% in the assay with NCI-H23 lung; 91% in the assay with NCI-H226 lung; 101% with HOP-62 NSCLC; 111% in the assay on NCI-H460 lung; 98.3% in the assay on HOP-92 NSCLC; 67.9% in the assay with NCI-H522 lung. The growth with A549/ATCC NSCLC is 85.3%; in the assay with 786-0 renal, 94.7%; with COLO 205 colon, 115%; in the assay with DU-145 prostate it was 106%; in the assay with K-562 leukemia, 98.8%; in the assay with MALME-3M melanoma, 103%. The growth in the assay on MDA-MB-231 breast was 95.2%; in the assay on RXF 393 renal it was 108%; in the assay on SF-268 CNS, 101%; in the assay with SF-295 CNS, 95.1%; in the assay with SF-539 CNS, 97.6%; in the assay on UACC-257 melanoma, 84.7%. In addition, the growth in the assay on M14 melanoma is 87.6%.

Turning to `O=[N+]([O-])c1cccc(/C=N\Nc2ccccc2)c1`, the growth is 88.5% in the assay with NCI-H23 lung; 70.1% in the assay on NCI-H226 lung; 84% in the assay on HOP-62 NSCLC; 77.1% in the assay with NCI-H460 lung; 66% with HOP-92 NSCLC; 54.9% in the assay on NCI-H522 lung. For the same compound, the growth with A549/ATCC NSCLC is 67.4%; in the assay with 786-0 renal it was 74.4%; in the assay on COLO 205 colon it was 85.4%; in the assay with DU-145 prostate, 80.2%; with K-562 leukemia it was 16.6%; in the assay with MDA-MB-231 breast it was 55.7%. Besides, the growth was 101% with RXF 393 renal; 62.5% in the assay on SF-268 CNS; 49.2% in the assay with SF-295 CNS; 96.7% in the assay with SF-539 CNS; 95.3% with UACC-257 melanoma; 33.7% in the assay on M14 melanoma.

As for `Cc1cc(N(CCCNc2ccnc3cc(Cl)ccc23)Cc2ccco2)nc(N2CCOCC2)n1`, the growth in the assay with NCI-H23 lung is 52.8%; with NCI-H226 lung it was 82.7%; with HOP-62 NSCLC it was 64.4%; in the assay on HOP-92 NSCLC, 51.8%; in the assay with NCI-H522 lung, 90.5%; with A549/ATCC NSCLC, 83.1%. The growth is 68% with 786-0 renal; 56.7% with COLO 205 colon; 74.7% in the assay with DU-145 prostate; 26.9% in the assay with K-562 leukemia; 92.8% with MALME-3M melanoma; 58.5% in the assay with MDA-MB-231 breast. Besides, the growth with RXF 393 renal is 71%; in the assay with SF-268 CNS, 77.7%; in the assay on SF-295 CNS it was 62.7%; in the assay on SF-539 CNS, 51.1%; in the assay on UACC-257 melanoma it was 106%; in the assay with M14 melanoma, 72.5%.

For the compound `Brc1ccc(Cn2nnnc2-c2ccn(-c3ccccc3)n2)cc1`, the growth in the assay on NCI-H23 lung was 62.3%; in the assay with NCI-H226 lung, 62.8%; in the assay with HOP-62 NSCLC, 74.3%; in the assay on NCI-H460 lung, 73.8%; in the assay on HOP-92 NSCLC, 63.8%; in the assay with NCI-H522 lung it was -1.66% (active). Moreover, the growth in the assay with A549/ATCC NSCLC is 67.8%; in the assay on 786-0 renal it was 82.8%; with COLO 205 colon, 96.6%; with DU-145 prostate, 85.8%; in the assay with K-562 leukemia, 46.2%; with MALME-3M melanoma, 103%. Moreover, the growth is 73.5% in the assay on MDA-MB-231 breast; 87.1% in the assay with RXF 393 renal; 73.2% in the assay on SF-268 CNS; 50.5% in the assay with SF-295 CNS; 80.8% in the assay on SF-539 CNS; 28.8% in the assay on UACC-257 melanoma. Further, the growth in the assay on M14 melanoma was 83.4%.

`Cc1cc(N2CCN(C)CC2)nc(N(CCNc2ccnc3cc(Cl)ccc23)Cc2ccco2)n1`: the growth with NCI-H23 lung was 57.5%; in the assay on NCI-H226 lung, 92.9%; in the assay with HOP-62 NSCLC, 26.8%; with NCI-H460 lung, 24.3%; in the assay on HOP-92 NSCLC it was 49.2%; with NCI-H522 lung it was 53.7%. Moreover, the growth in the assay with A549/ATCC NSCLC was 41.4%; in the assay on 786-0 renal it was 32.6%; in the assay on COLO 205 colon, -5.82% (active); in the assay with DU-145 prostate, 56.8%; in the assay with K-562 leukemia it was 1.61% (active); in the assay with MALME-3M melanoma, -57.7% (active). For the same compound, the growth with MDA-MB-231 breast was 9.87% (active); with RXF 393 renal it was 40.4%; with SF-268 CNS, 52.8%; in the assay with SF-295 CNS, -15.3% (active); with SF-539 CNS, -68.3% (active); in the assay with UACC-257 melanoma it was 5.22% (active). Moreover, the growth in the assay with M14 melanoma was -87.5% (active).

With `C=C(C)[C@@H]1CC[C@]2(C(=O)OC)CC[C@]3(C)[C@H](CC[C@@H]4[C@@](C)(CC/C(N)=N/O)[C@H](C(=C)C)CC[C@]43C)[C@@H]12`, the growth with NCI-H23 lung was 107%; in the assay with NCI-H226 lung, 97.2%; in the assay on HOP-62 NSCLC, 103%; in the assay on NCI-H460 lung, 99.5%; with HOP-92 NSCLC it was 102%; with NCI-H522 lung, 95.4%. Further, the growth in the assay on A549/ATCC NSCLC was 91.8%; in the assay with 786-0 renal it was 94.7%; in the assay on COLO 205 colon, 107%; in the assay on DU-145 prostate, 104%; with K-562 leukemia it was 86.3%; in the assay on MALME-3M melanoma it was 98.2%. For the same compound, the growth with MDA-MB-231 breast was 104%; in the assay with RXF 393 renal, 112%; in the assay with SF-268 CNS, 96.6%; in the assay on SF-295 CNS it was 96.4%; in the assay with SF-539 CNS it was 97.5%; in the assay on UACC-257 melanoma, 103%. For the same compound, in the assay with M14 melanoma, the growth was 99.1%.

(Values after PubChem BioAssay (NCI).)
